Screening results deposited in PubChem by National Center for Advancing Translational Sciences (NCATS).
Hits are enriched below; roughly 2.7% of the tested compounds scored in any of these assays.
IDH1 R132H inh: qHTS for Inhibitors of mutant isocitrate dehydrogenase 1 (IDH1): qHTS; Isocitrate dehydrogenase [NADP] cytoplasmic (Homo sapiens), O75874; IDH1-R132H enzyme, NADPH consumption, diaphorase/resazurin fluorescence; Potency, µM (highest dose often 76.6 µM), without a hit: at the top dose activity change, negative = inhibition, actives largely listed as inhibitors; 390,000 tested, 0.093% active; note: % is set by controls: 0 for no effect and ±100 for the full control effect; nearly all actives have a fitted effect of over 65% in size
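IDH1-R132H (0.5 ug/mL) preincubated 30 min with compound, then NADPH (0.016 mM) and alpha-KG (2 mM) added; 80 min at RT, pH 7.5. Remaining NADPH coupled via diaphorase/resazurin to fluorescence (540/590 nm); concentration-response curves normalized to no-enzyme control.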
GLP1R ag: qHTS of GLP-1 Receptor Agonists; Glucagon-like peptide 1 receptor (Homo sapiens), P43220; HEK293 GLP-1R CRE-luciferase, luminescence, 4-6 h; cells express a hypersensitive GLP-1R form; Potency, µM (top dose mostly 45.6 µM), for inactives: at the highest dose activation, most hits filed as activators; 380,000 tested, 0.007% active; AID 624172, 2012; note: % of control where 0% means no effect
TrxR1 substrate: qHTS Assay for Substrates of Mammalian Selenoprotein Thioredoxin Reductase 1 (TrxR1): qHTS. Thioredoxin reductase 1, cytoplasmic (Rattus norvegicus), O89049. purified TrxR1 substrate turnover, NADPH consumption readout. Potency, µM (highest dose often 114 µM), inactives show at the top dose activity change, negative = substrate turnover. 390,000 tested, 0.01% active; note: % is set by controls: 0 for no effect and ±100 for the full control effect; nearly all actives have a fitted effect of over 50% in size
Target sequence (O89049 whole entry, looked up): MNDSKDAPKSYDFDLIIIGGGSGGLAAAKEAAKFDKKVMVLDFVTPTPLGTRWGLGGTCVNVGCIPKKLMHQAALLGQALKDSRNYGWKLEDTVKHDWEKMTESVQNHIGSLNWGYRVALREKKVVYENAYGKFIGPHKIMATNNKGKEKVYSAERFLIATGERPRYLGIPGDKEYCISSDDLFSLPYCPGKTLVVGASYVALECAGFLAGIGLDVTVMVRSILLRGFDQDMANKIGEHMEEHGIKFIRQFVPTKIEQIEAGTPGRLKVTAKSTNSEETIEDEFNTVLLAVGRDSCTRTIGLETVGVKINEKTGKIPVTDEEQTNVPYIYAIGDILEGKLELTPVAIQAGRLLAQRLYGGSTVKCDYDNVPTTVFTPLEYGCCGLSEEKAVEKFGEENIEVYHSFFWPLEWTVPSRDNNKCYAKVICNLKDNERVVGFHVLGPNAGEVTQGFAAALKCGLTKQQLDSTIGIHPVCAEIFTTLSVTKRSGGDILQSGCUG
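Rat TrxR1, dispensed at 90 nM, was prereduced with 400 uM NADPH (final) for 5 min at ~22 deg C, then incubated with compound 15 min before 400 uM selenite. A first-read NADPH fluorescence drop versus no-compound background flagged substrates.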
rTrxR1 inhibitor: qHTS Assay for Inhibitors of Mammalian Selenoprotein Thioredoxin Reductase 1 (TrxR1): qHTS; Thioredoxin reductase 1, cytoplasmic (Rattus norvegicus), O89049; recombinant rTrxR1, NADPH fluorescence consumption, selenite substrate; Potency, µM (highest dose often 114 µM), inactives show at the top dose activity change, negative = inhibition, actives largely listed as inhibitors; 390,000 tested, 1% active; AID 588453, 2011; note: % is set by controls: 0 for no effect and ±100 for the full control effect; nearly all actives have a fitted effect of over 65% in size
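Rat TrxR1 (90 nM in the dispensed reagent) was pre-reduced with 400 uM NADPH for 5 min at room temperature, then incubated with compound for 15 min. After 400 uM selenite was added, NADPH fluorescence (Ex 340/Em 450 nm) was followed for 8 min.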
GLP1R cytotox: qHTS of GLP-1 Receptor Inverse Agonists: Cytotox Screen; HEK293 cAMP-luciferase reporter cells, luminescence, 24 h; 410,000 tested, 0.13% active; AID 624418, 2012; Potency, µM (series often up to 38.3 µM), inactives show top-dose activity change, negative = inhibition, hits mostly inhibitors;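 note: loss of luciferase light is scored as toxicity; % is set by controls: 0 for no effect and ±100 for the full control effect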
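Step one: seed cells (200 cells/uL, DMEM with 10% Nu serum, 1% pen-strep). Step two: 12-hour incubation at 37 deg C. Step three: pin 23 nL compound, incubate 24 hr. Step four: add luciferase reagent, read luminescence 12 min later.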
GLP1R inv ag: qHTS of GLP-1 Receptor Inverse Agonists (Inhibition Mode); Glucagon-like peptide 1 receptor (Homo sapiens), P43220; HEK293 GLP-1R CRE-luciferase, luminescence, 24 h; GLP-1R form is constitutively active; Potency, µM (series often up to 38.3 µM), for inactives: at the highest dose activity change, negative = inhibition, actives largely listed as inhibitors; 410,000 tested, 1.6% active; note: % is set by controls: 0 for no effect and ±100 for the full control effect; nearly all actives have a fitted effect of over 55% in size
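HEK293 cells stably co-expressing constitutively active GLP-1R and a cAMP-responsive luciferase reporter were seeded in DMEM with 10% Nu serum, given compounds after 12 h, and incubated 24 h at 37 deg C. Luminescence was then read.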
An asterisk follows results filed as active; i = inactive; u = inconclusive; x = no result given; [ ] = another dose, or the depositor's remark. Calls come from the whole dose curve; as a rule, active = well fitted curve in the direction sought with a large enough effect; inconclusive = small, poorly fitted or top-dose-only effect, or another doubt; inactive = no such curve, though single readings can be large; an effect the other way counts as inactive or inconclusive. Potency is the fitted concentration of half-maximal effect.

SMILES	IDH1 R132H inh	GLP1R ag	TrxR1 substrate	rTrxR1 inhibitor	GLP1R cytotox	GLP1R inv ag
CC(C)(C)n1ncc2c(=O)n(Cc3ccc(C#N)cc3F)cnc21	x	x	-1.0%	12.7%	x	x
COc1ccc(C(=O)/C(=C\c2ccco2)N2C=CC=CC2=C(C#N)C#N)cc1	6.2%	-23.4%	2.6%	8.91µM*	10.7%	u
CCn1c(NCc2ccccc2NS(=O)(=O)c2ccc(C)cc2)nc2ccccc21	-1.2%	-4.7%	-3.9%	4.9%	-26.7%	u
CO[C@@]1(NC(=O)CSC(F)F)C(=O)N2C(C(=O)O)=C(CSc3nnnn3CCO)CO[C@@H]21	x	5.9%	x	x	x	x
COc1ccc2c(c1)/C(=C\c1cccc(/C=C3/C(=O)Nc4ccc(OC)cc43)n1)C(=O)N2	1.0%	-1.0%	-12.6%	u	2.24µM*	u
CCOC(=O)C(=NC(C)CC)NNc1ccc(Br)cc1 (configuration not stated)	-6.7%	16.2%	-9.6%	-11.8%	-11.2%	2.51µM*
O=C(Nc1ccc([N+](=O)[O-])cc1)C(=O)Nc1cccc(C(=O)O)c1	-0.4%	-14.8%	-7.5%	-0.2%	-15.2%	1.12µM*
Cc1ccc(-n2nc(C(=O)N(C)c3ccccc3Cl)c3c4ccccc4n(C)c3c2=O)cc1	x	x	-0.5%	23.7%	13.7%	-5.3%
COc1ccc(CCn2c3c(c(=O)[nH]c2=S)CN(c2ccccc2)CN3)cc1OC	x	x	4.7%	-10.4%	x	x
O=C(c1ccc(S(=O)(=O)Cc2ccccc2Cl)c([N+](=O)[O-])c1)N1CCN(c2ccccn2)CC1	22.3%	-0.6%	5.1%[57.1 µM]	u	-4.0%	10µM*
CCCSc1cc(NCCOC(=O)CCC)c([N+](=O)[O-])c2nonc12	7.6%	0.1%	-4.0%	u	u	4.1%
Cc1ccccc1C(=O)OCc1cc(=O)n2nc(C3CC3)sc2n1	12.2%	x	0.3%[57.1 µM]	6.7%[57.1 µM]	4.4%	7.9%
C[N+]1(CC(=O)c2ccc(F)cc2)CCc2ccccc2C1 (configuration not stated)	x	x	7.8%	u	x	x
CC1CCc2c(sc(NC(=O)c3cc(-c4ccc(F)cc4)on3)c2C(N)=O)C1 (configuration not stated)	-23.2%	x	3.8%	27.1%	2.4%	3.1%
COC(=O)c1ccc(NC(=O)CN(Cc2ccccc2)S(=O)(=O)c2ccc(Cl)cc2)cc1	-5.1%	x	-4.8%	2.4%	-16.5%	8.91µM*
CN(Cc1ccc(C(F)(F)F)cc1)C(=O)c1ccc(Oc2ccccc2)cc1	4.6%	0.4%	1.1%	16.9%	4.4%	10µM*
CCOC(=O)CSc1nsc(SCC(=O)OCC)c1C#N	-1.4%	-0.2%	-6.7%	1.1%	78.6%	9.6%
O=C(CNC(=S)N(CCCN1CCOCC1)Cc1cccs1)NCc1ccccc1	-4.5%	5.7%	1.4%	25.8%	-5.1%	-8.6%
O=C(Nc1cccc2ccccc12)OC1C=CS(=O)(=O)C1 (configuration not stated)	8.8%	-3.8%	1.1%	6.1%	-20.2%	10µM*
COc1cc(N)c(NC(=O)/C=C/c2nc3cc(OC)c(OC)cc3[nH]2)cc1OC	x	x	i	-89.3%	x	x
CCOC(=O)c1c(C)oc2ncnc(Nc3ccc(OCC)cc3)c12	-11.7%	x	0.8%	15.9%	1.9%	3.8%
N#CC(C#N)=C1C=CC=CN1/C(=C\c1ccco1)C(=O)c1ccccc1	5.7%	-36.6%	-14.6%	1.58µM*	9.6%	u
CCC1=C[C@@H]2CN(C1)Cc1c([nH]c3ccccc13)[C@@](C(=O)OC)(c1cc3c(cc1OC)N(C)[C@@H]1[C@@](O)(C(=O)OC)[C@H](OC(C)=O)[C@]4(CC)C=CCN5CC[C@]31[C@@H]54)C2	x	0.1%	x	x	x	x
COc1cc(C2c3c(-c4ccccc4O)n[nH]c3C(=O)N2Cc2ccco2)cc(OC)c1OC (configuration not stated)	-8.3%	-2.9%	-6.5%	-11.5%	u	2.6%
CC(C)NC(=S)N/N=C/C1=CCC2CC1C2(C)C (configuration not stated)	0.6%	16.9%	-10.8%	-19.7%	u	8.91µM*
SMILES	IDH1 R132H inh	GLP1R ag	TrxR1 substrate	rTrxR1 inhibitor	GLP1R cytotox	GLP1R inv ag
O=C1c2ccccc2-c2onc3ccc(NCCCn4ccnc4)c1c23	-12.5%	18.9%	-4.5%	-21.7%	12.6µM*	-13.5%
NS(=O)(=O)c1ccc(NC(=S)NC(=O)c2cccs2)cc1	-5.8%	7.4%	-1.5%	11.2µM*	3.8%	10.3%
Cc1ccc(F)c([C@H]2[C@H]3C=CC[C@@H](C)[C@@H]3C(=O)N2Cc2ccccc2)c1	-4.0%	-2.8%	2.2%	1.2%	6.1%	10µM*
C/C=C1\COC(C(=O)NCc2ccccn2)(C(F)(F)F)C=C1C=C(C)C (configuration not stated)	x	x	8.8%	3.98µM*	x	x
CCC(=O)N(CC)C1=C(O)c2ccccc2C(=O)C1=O	10.1%	-2.1%	-22.9%	1.12µM*	47.7%	3.1%
CC(C)(C)NC(=O)/C(=C/c1ccco1)c1ccccc1	3.9%	-0.2%	5.1%[57.1 µM]	-28.9%[57.1 µM]	-17.8%	u
CC(C)(C)NC(=O)NC(=O)CN1CCN(C(c2ccccc2)c2ccccc2)CC1	6.5%	-0.8%	-7.2%	4.4%	16.4%	5.01µM*
COc1ccc(CCN(C)CC(O)COC(c2ccc(F)cc2)c2ccc(F)cc2)cc1OC (configuration not stated)	2.4%	20.1%	-4.2%	-4.2%	u	5.01µM*
Cc1ccc(NC(=O)c2cc(S(=O)(=O)N3CCCc4ccccc43)ccc2F)cc1F	0.5%	x	1.6%[57.1 µM]	13.1%[57.1 µM]	9.1%	12.6µM*
O=C(NCCC1=CCCCC1)c1ccc2c(c1)sc1nc(-c3ccc(F)cc3)cn12	3.2%	x	9.8%[11.4 µM]	29.6%	-11.5%	-10.4%
COC(=O)C1=C(C)N(Cc2ccco2)C(=O)/C1=C\c1ccc([N+](=O)[O-])cc1	3.2%	-0.6%	-1.5%	20µM*	u	4.7%
Cc1c(C(=O)NCC(c2ccco2)N2CCCC2)sc2ccccc12 (configuration not stated)	1.6%	12.7%	5.7%	17.3%	-1.4%	8.91µM*
CCOC(=O)N1CC=C2C(C#N)=C(N)C(C#N)(C#N)[C@H](c3ccsc3)[C@H]2C1	41.4µM*	-10.0%	9.7%	u	9.3%	3.0%
NC(=O)c1c(/N=C/c2cccs2)sc2c1CCCC2	0.1%	7.4%	-2.5%	39.8µM*	-3.1%	12.2%
O=C(NCCC1=CCCCC1)c1ccc(Cl)c(S(=O)(=O)N2CCCCC2)c1	-10.3%	7.9%	-3.7%	19.6%	1.8%	3.55µM*
